Test results: PubChem BioAssay (NCATS)
Inconclusive results are not listed. Activity calls are given as the source filed them. Unless noted, the call rests on the fitted dose curve; in most records, active means well fitted cell-killing curve with a large enough effect; inconclusive means small, poorly fitted or top-dose-only effect; inactive means flat fitted curve, though single readings scatter.

How the values were obtained:
[1] = Cell Viability - LYMP2-020 (AID 986); further: nearly all actives have a fitted effect of over 55% in size; further: potency means the concentration at half of the fitted maximal effect
Summary of the method: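 Human lymphoblastoid LYMP2-020 cells (2500/well) preincubated 5 h at 37 C, then treated 24 h at 37 C. Viability measured as intracellular ATP by CellTiter-Glo luminescence after 30 min at room temperature; AC50 from Hill fits.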

[2] = Cell Viability - LYMP2-022 (AID 987); further: nearly all actives have a fitted effect of over 55% in size; further: potency means the concentration at half of the fitted maximal effect
Summary of the method: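 LYMP2-022 lymphoblastoid cells (2500/well, complete medium) were treated with compounds for 24 hours at 37 C; intracellular ATP was then read by CellTiter-Glo luminescence after 30 min at room temperature. AC50 values were derived from Hill-equation fits.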

[3] = Cell Viability - LYMP2-024 (AID 988); further: nearly all actives have a fitted effect of over 60% in size; further: potency means the concentration at half of the fitted maximal effect
Summary of the method: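 Human lymphoblastoid LYMP2-024 cells (2500/well) rested 5 hr, then treated with compound for 24 hr at 37 C in complete medium. Viability was measured as intracellular ATP by CellTiter-Glo luminescence. AC50 values came from Hill-equation fits.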

[4] = Cell Viability - LYMP2-026 (AID 989); further: nearly all actives have a fitted effect of over 50% in size
Summary of the method: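 Human lymphoblastoid LYMP2-026 cells, 2500/well, exposed to compound 24 h at 37 C in complete medium. Viability as intracellular ATP by CellTiter-Glo luminescence; AC50 from Hill fits of qHTS concentration-response.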

[5] = Cell Viability - LYMP1-002 - Assay at 24 hr (AID 993); further: potency means the concentration at half of the fitted maximal effect
Summary of the method: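 Human lymphoblastoid LYMP1-002 cells (2500/well) treated 24 h at 37 °C; viability as intracellular ATP by CellTiter-Glo luminescence. Tetraoctylammonium bromide as positive control; AC50 from Hill-equation fits of qHTS concentration-response.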

[6] = Cell Viability - LYMP1-002 - Assay at 40 hr (AID 994); further: nearly all actives have a fitted effect of over 60% in size
Summary of the method: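 LYMP1-002 human lymphoblastoid cells (2500/well, complete medium) were treated with compounds for 40 hr at 37 C. Intracellular ATP was measured by CellTiter-Glo luminescence, and AC50 values came from Hill-equation fits of concentration-response data; tetraoctylammonium bromide was the positive control.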

[7] = qHTS Assay for Identification of Small Molecule Inducers of Hypoxia Response (AID 2120; active means well fitted curve in the direction sought with a large enough effect in the signal ratio, with a control signal flat, not every such curve was filed as active; the % refers to the signal ratio)
Summary of the method: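 HRE-bla ME-180 cells in Opti-MEM with 0.5% dialyzed FBS, pre-plated 4-5 h, then compound titration for 17 h at 37 degrees Celsius. CCF4 loaded 2.5 h at room temperature; 460/530 nm ratio gave %Activity and AC50 for induction.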

Measured: Potency

Cc1ccc([N+](=O)[O-])c(N)c1
inactive: all assays above

O=C(O)c1cccc([N+](=O)[O-])c1
inactive: all assays above

CCCCOCCOCCSC#N
inactive: all assays above

CC(=O)c1ccc([N+](=O)[O-])cc1
inactive: all assays above

O=[N+]([O-])c1c(Cl)cc(Cl)cc1Cl
inactive: all assays above

CCC1CO1 (stereo unspecified)
inactive: all assays above

Cc1cc(C2(c3cc(C)c(O)cc3C)OS(=O)(=O)c3ccccc32)c(C)cc1O
inactive: all assays above

Cc1ccccc1C(=O)O
inactive: all assays above

N#CC1(O)CCCCC1
inactive: all assays above

O=[N+]([O-])c1ccccc1CCO
inactive: all assays above

CCCCC=O
inactive: all assays above

C=Cc1ccccn1
inactive: all assays above

Nc1ccccc1[N+](=O)[O-]
inactive: all assays above

CCCCCNCCCCC
inactive: all assays above

CC(O)CC(C)O (stereo unspecified)
inactive: all assays above

Nc1ccccc1S(=O)(=O)O
inactive: all assays above

Nc1nc(CC(=O)O)cs1
inactive: all assays above

NS(=O)(=O)O
inactive: all assays above

CCCC=O
inactive: all assays above

COC(=O)c1ccccc1
inactive: all assays above

CSCCC=O
inactive: all assays above

CC1=C(/C=C/C(C)=C/C=C/C(C)=C\C=O)C(C)(C)CCC1
inactive: [7]
active: [2] 39.8 µM | [3] 31.6 µM | [5] 63.1 µM

CCCCC/C=C/C=C/C=O
inactive: [5] | [7]
active: [1] 39.8 µM | [2] 50.1 µM | [3] 50.1 µM

CC(=O)c1ccccn1
inactive: all assays above

COc1cccc(N)c1
inactive: all assays above

CCCCC(CC)CNCC(CC)CCCC (stereo unspecified)
not listed: [4]
inactive: all other assays above

O=C(O)c1ccc(C(=O)O)cc1
not listed: [2]
inactive: all other assays above

CCCCC(CC)CO (stereo unspecified)
not listed: [2]
inactive: all other assays above

CSc1ccc(C=O)cc1
not listed: [2]
inactive: all other assays above

CC(C)Cc1nccs1
not listed: [2]
inactive: all other assays above

CC(C)(C)OC=O
inactive: [5] | [6] | [7]

O=C(O)c1ccc(CO)o1
not listed: [3]
inactive: all other assays above

S=C([S-])NCCNC(=S)[S-].[Zn+2]
not listed: [4]
inactive: all other assays above

Cc1ccc2c(c1[N+](=O)[O-])C(=O)c1ccccc1C2=O
not listed: [3]
inactive: all other assays above

CC(C)(C)OCC1CO1 (stereo unspecified)
not listed: [2]
inactive: all other assays above

CC1CCC2CC1C2(C)C (stereo unspecified)
inactive: all assays above

CCCCC(CC)C(=O)O (stereo unspecified)
inactive: all assays above

Cc1cccc2cccnc12
not listed: [2]
inactive: all other assays above

Clc1ccc(Cl)c(Cl)c1Cl
not listed: [4]
inactive: all other assays above

Cc1ccc(C(=O)O)cc1
not listed: [2] | [4]
inactive: all other assays above

Cc1ccc(C)c([N+](=O)[O-])c1
not listed: [2]
inactive: all other assays above

CCC(=O)/C=C/C1C(C)=CCCC1(C)C (stereo unspecified)
not listed: [2] | [3]
inactive: all other assays above

c1ccc2[nH]cnc2c1
inactive: all assays above

CC1CCCO1 (stereo unspecified)
not listed: [4]
inactive: all other assays above

NC(=S)NNC(N)=S
not listed: [4] | [6]
inactive: all other assays above

CC/C(C)=N/O
not listed: [2]
inactive: all other assays above

CCOC(=O)C(C)C(C)=O (stereo unspecified)
not listed: [2]
inactive: all other assays above

c1ccc2n[nH]nc2c1
not listed: [2]
inactive: all other assays above

O=C1OC(=O)c2c(Cl)c(Cl)c(Cl)c(Cl)c21
inactive: all assays above

C=C(C)C(=O)OC
inactive: all assays above

N#Cc1ccccc1
not listed: [2]
inactive: all other assays above

Cc1cccc(Br)c1
not listed: [4]
inactive: all other assays above

CC(O)COC(C)(C)C (stereo unspecified)
not listed: [2]
inactive: all other assays above

Nc1cccc(N)c1
not listed: [4] | [6]
inactive: all other assays above

c1ccc(Nc2ccccc2)cc1
inactive: all assays above

CC(C)C(C)C
not listed: [4]
inactive: all other assays above

ON=C1CCCCC1
not listed: [2]
inactive: all other assays above

CCC(C)O (stereo unspecified)
inactive: all assays above

CCN(C(=O)N(CC)c1ccccc1)c1ccccc1
not listed: [4]
inactive: all other assays above

N#CCc1ccccc1[N+](=O)[O-]
not listed: [4]
inactive: all other assays above

C[C@@H]1O[C@@H](O[C@@H]2[C@@H](O)[C@H](OCCc3ccc(O)c(O)c3)O[C@H](CO[C@@H]3O[C@H](CO)[C@@H](O)[C@H](O)[C@H]3O)[C@H]2OC(=O)/C=C/c2ccc(O)c(O)c2)[C@H](O)[C@H](O)[C@H]1O
not listed: [2]
inactive: all other assays above
